The panel holds about 79,000 compounds, 15% with a hit somewhere; the sample as a whole holds those more often. Activity calls are given as the source filed them. No stated cut-off is given here; in the data, active means growth inhibition above about 70%; inactive means the rest.
Experiments:
[1] = NCI Yeast Anticancer Drug Screen. Data for the rad50 strain (AID 155);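 further: 0% = growth of vehicle-only cultures of the same strain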; conditions: S. cerevisiae rad50 strain growth inhibition, hits give high values
Outline: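 Yeast carrying a defined DNA repair defect were exposed to test compounds, and growth was compared with vehicle-treated controls to give percent inhibition.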

[2] = NCI Yeast Anticancer Drug Screen. Data for the mec2-1 strain (AID 157); conditions: S. cerevisiae mec2-1 strain, hits give high values
Outline: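 Test agents were screened against the mec2-1 yeast strain, with defined DNA repair or cell cycle alteration. Growth was scored as inhibition against vehicle-only controls.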

[3] = NCI Yeast Anticancer Drug Screen. Data for the sgs1 mgt1 strain (AID 161);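 further: 0% = growth of cultures given vehicle only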; conditions: S. cerevisiae sgs1 mgt1 strain, hits give high values
Outline: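 Mutant yeast exposed to compound; growth scored against vehicle-only wells.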

[4] = NCI Yeast Anticancer Drug Screen. Data for the cln2 rad14 strain (AID 165);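 further: 0% = growth equal to vehicle treated cultures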; conditions: S. cerevisiae cln2 rad14 strain, hits give high values
Outline: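 Growth of compound-exposed yeast (cln2 rad14 genotype) measured and expressed as inhibition relative to vehicle.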

[5] = NCI Yeast Anticancer Drug Screen. Data for the bub3 strain (AID 167); conditions: S. cerevisiae bub3 mutant strain, hits give high values
Outline: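 Compounds were applied to a genetically altered yeast strain carrying a cell-cycle control defect. Growth inhibition was scored against vehicle-treated controls.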

[6] = NCI Yeast Anticancer Drug Screen. Data for the mlh1 rad18 strain (AID 175); conditions: S. cerevisiae mlh1 rad18 strain growth inhibition, hits give high values
Outline: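 In this whole-cell yeast screen, a strain with altered DNA damage repair is challenged with compound, and its growth is measured against matched vehicle-treated controls.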

[7] = at 5.0 µM (retest, dose inferred, filed as 0.5)
[8] = at 50.0 µM (retest, dose inferred, filed as 5.0)

Measured: growth inhibition

CN(Cc1ccccc1)CC(O)c1cccc(I)c1 (stereo not given)
inactive: [1]; [7] -3% | [1]; [8] 18% | [1]; at 50.0 µM 49.5% | [2]; [7] -3% | [2]; [8] 9% | [2]; at 50.0 µM 11.3% | [3]; [7] -2% | [3]; [8] 36% | [3]; at 50.0 µM 51.6% | [4]; [7] 1% | [4]; [8] 11% | [4]; at 50.0 µM 31.6% | [5]; [7] 0% | [5]; [8] 35% | [5]; at 50.0 µM 56.2% | [6]; [7] -4% | [6]; [8] 24% | [6]; at 50.0 µM 27.2%

CC(=O)CC(=O)Nc1c(C)[c]([Hg][O]C(C)=O)c(C)[c]([Hg][O]C(C)=O)[c]1[Hg][O]C(C)=O
active: [1]; [8] 93% | [1]; at 50.0 µM 90.8% | [2]; [7] 99% | [2]; [8] 94% | [2]; at 50.0 µM 92.6% | [3]; [8] 94% | [3]; at 50.0 µM 92.8% | [4]; [8] 93% | [4]; at 50.0 µM 88% | [5]; [7] 99% | [5]; [8] 94% | [5]; at 50.0 µM 92.2% | [6]; [7] 85% | [6]; [8] 93% | [6]; at 50.0 µM 90%
inactive: [1]; [7] 60% | [3]; [7] 57% | [4]; [7] 33%

COC(=O)[CH2][Sn]([CH2]C(=O)OC)([CH]1CCCCC1)[CH]1CCCCC1
active: [1]; at 50.0 µM 98.4% | [2]; at 50.0 µM 97.2% | [3]; at 50.0 µM 99.2% | [4]; at 50.0 µM 98% | [5]; at 50.0 µM 97.2% | [6]; at 50.0 µM 98.5%
inactive: [1]; [7] 3% | [1]; [8] 65% | [2]; [7] -3% | [2]; [8] 45% | [3]; [7] 2% | [3]; [8] 69% | [4]; [7] 5% | [4]; [8] 33% | [5]; [7] 1% | [5]; [8] 59% | [6]; [7] 2% | [6]; [8] 48%

C[C@]12CC[C@H]3[C@@H](CCC4=CC(=O)CC[C@@H]43)[C@@H]1CC[C@@H]2OC(=O)N(CCCl)N=O
active: [1]; [8] 95% | [1]; at 50.0 µM 84.8% | [2]; [8] 97% | [2]; at 50.0 µM 85.3% | [3]; [8] 97% | [3]; at 50.0 µM 83.2% | [4]; [8] 96% | [4]; at 50.0 µM 79% | [5]; [7] 72% | [5]; [8] 96% | [5]; at 50.0 µM 85.7% | [6]; [8] 94% | [6]; at 50.0 µM 85%
inactive: [1]; [7] 44% | [2]; [7] 43% | [3]; [7] 67% | [4]; [7] 68% | [6]; [7] 39%

O=C1c2ccccc2C[CH]1[Hg][Cl] (stereo not given)
active: [1]; [7] 99% | [1]; [8] 99% | [1]; at 50.0 µM 99.2% | [2]; [7] 100% | [2]; [8] 100% | [2]; at 50.0 µM 99.5% | [3]; [7] 100% | [3]; [8] 99% | [3]; at 50.0 µM 99.3% | [4]; [7] 99% | [4]; [8] 99% | [4]; at 50.0 µM 96.2% | [5]; [7] 99% | [5]; [8] 99% | [5]; at 50.0 µM 98.7% | [6]; [7] 99% | [6]; [8] 99% | [6]; at 50.0 µM 99.3%

O=[N+]([O-])c1ccc2c3c(cccc13)CC2
inactive: [1]; [7] 15% | [1]; at 50.0 µM 6.7% | [2]; [7] 3% | [2]; [8] 32% | [2]; at 50.0 µM 9.15% | [3]; [7] 11% | [3]; at 50.0 µM 0.9% | [4]; [7] -1% | [4]; [8] 48% | [4]; at 50.0 µM -4.15% | [5]; [7] 6% | [5]; [8] 54% | [5]; at 50.0 µM 19.9% | [6]; [7] 25% | [6]; at 50.0 µM 18.4%
active: [1]; [8] 86% | [3]; [8] 84% | [6]; [8] 90%

COc1cc(C2c3cc4c(cc3OC(N3CCOCC3)C2C)OCO4)cc(OC)c1OC (stereo not given)
inactive: [1]; [7] 18% | [1]; [8] 22% | [1]; at 50.0 µM -12.6% | [2]; [7] 21% | [2]; [8] 31% | [2]; at 50.0 µM -2.55% | [3]; [7] -17% | [3]; [8] -10% | [3]; at 50.0 µM -1.05% | [4]; [7] 4% | [4]; [8] 0% | [4]; at 50.0 µM 4.2% | [5]; [7] 0% | [5]; [8] -11% | [5]; at 50.0 µM 13.3% | [6]; [7] 22% | [6]; [8] 28% | [6]; at 50.0 µM 0.7%

COc1ccc2c(c1)CCC(N1CCCC(=O)C1)C2 (stereo not given)
inactive: [1]; [7] 9% | [1]; [8] 11% | [1]; at 50.0 µM 23.1% | [2]; [7] 8% | [2]; [8] 17% | [2]; at 50.0 µM 24.4% | [3]; [7] 8% | [3]; [8] 26% | [3]; at 50.0 µM 66% | [4]; [7] 11% | [4]; [8] 38% | [4]; at 50.0 µM 17.4% | [5]; [7] 4% | [5]; [8] 31% | [6]; [7] 9% | [6]; [8] 29% | [6]; at 50.0 µM 25.1%
active: [5]; at 50.0 µM 89.1%

Cc1[cH-]c(=O)n(-c2ccccc2)n1.[Au+].[Au].c1ccc([PH+](c2ccccc2)c2ccccc2)cc1.c1ccc([PH+](c2ccccc2)c2ccccc2)cc1
inactive: [1]; [7] 27% | [1]; [8] 65% | [2]; [7] 32% | [3]; [7] 33% | [4]; [7] 18% | [4]; [8] 65% | [5]; [7] 19% | [6]; [7] 35%
active: [1]; at 50.0 µM 88.8% | [2]; [8] 96% | [2]; at 50.0 µM 90.3% | [3]; [8] 93% | [3]; at 50.0 µM 91.5% | [4]; at 50.0 µM 88.7% | [5]; [8] 87% | [5]; at 50.0 µM 89.4% | [6]; [8] 79% | [6]; at 50.0 µM 83%

CC(=O)C(CN(CC(C)C)CC(C)C)C(c1ccccc1)c1c(O)c2ccccc2oc1=O (stereo not given)
inactive: [1]; [7] 0% | [1]; [8] 0% | [2]; [7] -12% | [2]; [8] -12% | [3]; [7] -2% | [3]; [8] -2% | [4]; [7] -10% | [4]; [8] -10% | [5]; [7] -1% | [5]; [8] -1% | [6]; [7] 7% | [6]; [8] 7%
active: [1]; at 50.0 µM 80.1% | [2]; at 50.0 µM 73.7% | [3]; at 50.0 µM 85% | [4]; at 50.0 µM 83.2% | [5]; at 50.0 µM 78.8% | [6]; at 50.0 µM 81.9%

Reference: PubChem BioAssay (NCI)
